Among the data in PubChem BioAssay (NCI) are growth values, retold here.

Among the test systems are DU-145 prostate; K-562 leukemia; MALME-3M melanoma; MDA-MB-231 breast; RXF 393 renal; SF-268 CNS; SF-295 CNS; SF-539 CNS; UACC-257 melanoma; M14 melanoma; HCT-15 colon; SNB-75 CNS; SNB-19 CNS; U251 CNS; PC-3 prostate; SK-MEL-5 melanoma; UACC-62 melanoma; LOX IMVI melanoma; SK-MEL-28 melanoma; HT29 colon.
Common to all, as to assay: NCI-60 one-dose screen, 48 h (100 = growth as untreated, 0 = no growth, -100 = all killed)
Common to all, as to conditions: 10 µM unless noted

About 83,000 compounds went through this panel and 20% of them were active in at least one assay; those are over-represented in the sample as a whole.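 A percent growth of 40 corresponds to 60% growth inhibition; 0 means no net growth; -100 means all cells died. Active threshold: below 10.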 A number with no mark means an inactive call. Calls of active or inactive are those of the source.

`Cc1ccc(S(=O)(=O)Nc2sccc2-c2nc(-c3ccccc3)no2)cc1`: the growth is 105% in the experiment on DU-145 prostate; 103% in the experiment on K-562 leukemia; 94.4% with MALME-3M melanoma; 101% in the experiment on MDA-MB-231 breast; 96.1% in the experiment with RXF 393 renal; 92.4% in the experiment on SF-268 CNS. In addition, the growth in the experiment with SF-295 CNS is 99.3%; with SF-539 CNS, 95%; with UACC-257 melanoma, 89.3%; in the experiment with M14 melanoma, 87.1%; in the experiment on HCT-15 colon, 97.9%; with SNB-75 CNS, 84.4%. Also, the growth is 94.4% with SNB-19 CNS; 93.9% with U251 CNS; 86.4% in the experiment with PC-3 prostate; 98.6% in the experiment on SK-MEL-5 melanoma; 79.1% in the experiment on UACC-62 melanoma; 91% in the experiment with LOX IMVI melanoma. For the same molecule, the growth in the experiment on SK-MEL-28 melanoma was 92.9%.
For `N=C(N)c1ccc(-c2ccc(-c3ccc(Cl)cn3)s2)cc1`, the growth with DU-145 prostate is 37.6%; in the experiment with K-562 leukemia it was -9.89% (active); with MALME-3M melanoma, 77.9%; with MDA-MB-231 breast, -46.5% (active); in the experiment with RXF 393 renal it was 52%; with SF-268 CNS, 79.8%. In addition, the growth with SF-295 CNS was -41.4% (active); with SF-539 CNS it was 40.2%; in the experiment with UACC-257 melanoma, 94.2%; in the experiment with M14 melanoma, 3.24% (active); in the experiment on HCT-15 colon, -46% (active); in the experiment on SNB-75 CNS, 62%. In addition, the growth in the experiment on SNB-19 CNS was 65.7%; in the experiment with U251 CNS, -24.7% (active); with PC-3 prostate it was 56.3%; in the experiment with SK-MEL-5 melanoma, 70.5%; with UACC-62 melanoma it was 89.7%; in the experiment with LOX IMVI melanoma, -82.1% (active). In addition, the growth in the experiment on SK-MEL-28 melanoma was 76.4%.
Regarding `CCc1cc(Cc2cc(CC)cc(C(C)(C)C)c2O)c(O)c(C(C)(C)C)c1`, the growth was 43.1% with DU-145 prostate; 8.51% (active) in the experiment with K-562 leukemia; 19.5% in the experiment with MALME-3M melanoma; 13.8% with MDA-MB-231 breast; 5.58% (active) with RXF 393 renal; 37.6% in the experiment on SF-268 CNS. For the same molecule, the growth in the experiment with SF-295 CNS is -2.11% (active); in the experiment on SF-539 CNS, 39.6%; in the experiment with UACC-257 melanoma it was 46.7%; with HCT-15 colon, 13.8%; in the experiment on HT29 colon, 23.3%; in the experiment on SNB-75 CNS it was 42.1%. Further, the growth with SNB-19 CNS was 20%; in the experiment on U251 CNS it was 16.3%; with PC-3 prostate, 15.1%; with SK-MEL-5 melanoma, 6.03% (active); in the experiment on UACC-62 melanoma it was 25.7%; in the experiment on LOX IMVI melanoma, 10.5%. Further, the growth in the experiment on SK-MEL-28 melanoma was 46%.
For `O=C(O)c1ccc(CO)o1`, the growth with DU-145 prostate is 113%; in the experiment with K-562 leukemia, 109%; with MALME-3M melanoma it was 113%; with MDA-MB-231 breast, 112%; with RXF 393 renal it was 104%; in the experiment on SF-268 CNS it was 109%. For the same molecule, the growth with SF-295 CNS is 102%; in the experiment with SF-539 CNS it was 99.6%; in the experiment with UACC-257 melanoma it was 85.5%; in the experiment with HCT-15 colon, 103%; with HT29 colon, 106%; in the experiment on SNB-75 CNS, 90.7%. The growth was 103% with SNB-19 CNS; 91.8% with U251 CNS; 105% with PC-3 prostate; 107% in the experiment with SK-MEL-5 melanoma; 101% in the experiment with UACC-62 melanoma; 109% in the experiment with LOX IMVI melanoma. In the experiment on SK-MEL-28 melanoma, the growth is 103%.
Regarding `O=C1C(Cl)C(c2ccccc2Cl)N1n1cnnc1` (stereo unspecified), the growth in the experiment with DU-145 prostate was 104%; with K-562 leukemia it was 102%; in the experiment on MALME-3M melanoma, 95.6%; in the experiment on MDA-MB-231 breast it was 94.8%; in the experiment with RXF 393 renal, 98.6%; with SF-268 CNS it was 102%. For the same molecule, the growth in the experiment on SF-295 CNS was 100%; with SF-539 CNS, 85.3%; with UACC-257 melanoma it was 91.5%; in the experiment on M14 melanoma, 93.1%; in the experiment with HCT-15 colon, 101%; with SNB-75 CNS, 74%. For the same molecule, the growth in the experiment on SNB-19 CNS was 93%; with U251 CNS, 99.6%; in the experiment with PC-3 prostate it was 88%; with SK-MEL-5 melanoma, 97.3%; in the experiment with UACC-62 melanoma it was 94.7%; in the experiment on LOX IMVI melanoma it was 91.4%. In addition, the growth with SK-MEL-28 melanoma was 96.4%.
Take `Cc1cc(Cl)nc(N(CCCNc2ccnc3cc(Cl)ccc23)Cc2ccccn2)n1`: the growth was 66.2% in the experiment on DU-145 prostate; 4.3% (active) with K-562 leukemia; 73.2% in the experiment on MALME-3M melanoma; 53.4% in the experiment on MDA-MB-231 breast; 41.8% with RXF 393 renal; 74.6% in the experiment on SF-268 CNS. The growth is 38.9% in the experiment on SF-295 CNS; 38.9% in the experiment on SF-539 CNS; 53.5% in the experiment with UACC-257 melanoma; 44.4% in the experiment on M14 melanoma; 35.2% in the experiment with HCT-15 colon; 64.1% with SNB-75 CNS. The growth is 66.5% in the experiment with SNB-19 CNS; 43.9% in the experiment with U251 CNS; 54.2% in the experiment with PC-3 prostate; 34.1% in the experiment on SK-MEL-5 melanoma; 55.9% in the experiment on UACC-62 melanoma; 68% in the experiment on SK-MEL-28 melanoma.
Consider `COc1ccc(NC(=O)C(=O)c2c[nH]c3ccc(F)cc23)cc1`, for which the growth with DU-145 prostate is 88.9%; with K-562 leukemia, 90.6%; in the experiment with MALME-3M melanoma it was 115%; with MDA-MB-231 breast, 95.5%; with RXF 393 renal, 103%; with SF-268 CNS, 94.7%. The growth is 102% in the experiment on SF-295 CNS; 108% in the experiment with SF-539 CNS; 101% with UACC-257 melanoma; 99.2% in the experiment on HCT-15 colon; 88.4% in the experiment on HT29 colon; 99.7% in the experiment on SNB-75 CNS. In addition, the growth in the experiment with SNB-19 CNS was 104%; in the experiment on U251 CNS, 91%; with PC-3 prostate it was 91.5%; with SK-MEL-5 melanoma, 97.4%; in the experiment on UACC-62 melanoma it was 99.3%; with LOX IMVI melanoma, 105%. For the same molecule, the growth with SK-MEL-28 melanoma was 109%.
For the molecule `NS(=O)(=O)c1cn(-c2ncnc3nc[nH]c23)ccc1=O`, the growth was 103% in the experiment on DU-145 prostate; 84.6% in the experiment on K-562 leukemia; 82.9% in the experiment with MALME-3M melanoma; 89.3% with MDA-MB-231 breast; 130% in the experiment on RXF 393 renal; 93.3% in the experiment on SF-268 CNS. Also, the growth was 49.3% in the experiment on SF-295 CNS; 105% in the experiment with SF-539 CNS; 138% with UACC-257 melanoma; 94% with HCT-15 colon; 101% in the experiment with HT29 colon; 75.4% in the experiment on SNB-75 CNS. Also, the growth with SNB-19 CNS was 97.2%; in the experiment on U251 CNS, 102%; in the experiment on PC-3 prostate, 96.1%; with SK-MEL-5 melanoma it was 97.6%; in the experiment on UACC-62 melanoma, 89.7%; in the experiment on LOX IMVI melanoma it was 99.9%. The growth in the experiment on SK-MEL-28 melanoma is 105%.
